Results: the supplement of paper PMC8728848
This excerpt belongs to a sample that is enriched for the strongest signals.

Tests used:
Experiment in all cases: glycan array binding signal (z-score within array); higher = stronger binding
Details in all cases: glycan notation: IUPAC condensed, linker removed
Fuc(a1-2)Gal(b1-3)GalNAc = molecular target: Fuc(a1-2)Gal(b1-3)GalNAc
Summary of the method: (§1)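 Glycan array binding is given as a within-array Z-score, which can be read as non-binding when negative. The arrays, 3228 of them, came from the Consortium for Functional Glycomics database and were retained only where the protein sequence was available. Z-scores were averaged across arrays of the same protein sequence at different concentrations or buffers and across linkers.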

[1] = molecular target: Fuc(a1-2)Gal(b1-3)[Fuc(a1-4)]GlcNAc(b1-3)[Gal(b1-4)GlcNAc(b1-6)]Gal(b1-4)Glc
Summary of the method: as §1

[2] = molecular target: Fuc(a1-2)[Gal(a1-3)]Gal(b1-4)GlcNAc(b1-6)GalNAc
Summary of the method: as §1

[3] = molecular target: Fuc(a1-2)[GalNAc(a1-3)]Gal(b1-3)GalNAc(a1-3)[Fuc(a1-2)]Gal(b1-4)GlcNAc
Summary of the method: as §1

[4] = molecular target: Fuc(a1-2)[GalNAc(a1-3)]Gal(b1-3)GlcNAc
Summary of the method: as §1

[5] = molecular target: Fuc(a1-2)[GalNAc(a1-3)]Gal(b1-3)GlcNAc(b1-6)GalNAc
Summary of the method: as §1

[6] = molecular target: Fuc(a1-2)[GalNAc(a1-3)]Gal(b1-4)GlcNAc(b1-3)Gal(b1-4)GlcNAc
Summary of the method: as §1

[7] = molecular target: Fuc(a1-2)[GalNAc(a1-3)]Gal(b1-4)GlcNAc(b1-3)Gal(b1-4)GlcNAc(b1-3)Gal(b1-4)GlcNAc
Summary of the method: as §1

[8] = molecular target: Fuc(a1-2)[GalNAc(a1-3)]Gal(b1-4)GlcNAc(b1-6)GalNAc
Summary of the method: as §1

[9] = molecular target: Fuc(a1-2)[GalNAc(a1-3)]Gal(b1-4)[Fuc(a1-3)]GlcNAc
Summary of the method: as §1

[10] = molecular target: Gal(a1-3)Gal(b1-3)GlcNAc(b1-6)GalNAc
Summary of the method: as §1

Gal(a1-3)Gal(b1-4)Glc = molecular target: Gal(a1-3)Gal(b1-4)Glc
Summary of the method: as §1

Gal(a1-4)GlcNAc = molecular target: Gal(a1-4)GlcNAc
Summary of the method: as §1

[11] = molecular target: Gal(b1-3)GlcNAc(b1-6)[Gal(b1-3)]GalNAc
Summary of the method: as §1

Gal(b1-4)Glc6S = molecular target: Gal(b1-4)Glc6S
Summary of the method: as §1

Gal(b1-4)GlcNAc(b1-2)Man = molecular target: Gal(b1-4)GlcNAc(b1-2)Man
Summary of the method: as §1

[12] = molecular target: Gal(b1-4)GlcNAc(b1-2)[Gal(b1-4)GlcNAc(b1-4)]Man(a1-3)[Gal(b1-4)GlcNAc(b1-2)Man(a1-6)]Man(b1-4)GlcNAc(b1-4)GlcNAc
Summary of the method: as §1

[13] = molecular target: Gal(b1-4)GlcNAc(b1-2)[Gal(b1-4)GlcNAc(b1-4)]Man(a1-3)[GlcNAc(b1-4)][Gal(b1-4)GlcNAc(b1-2)[Gal(b1-4)GlcNAc(b1-6)]Man(a1-6)]Man(b1-4)GlcNAc(b1-4)GlcNAc
Summary of the method: as §1

[14] = molecular target: Gal(b1-4)GlcNAc(b1-3)Gal(b1-4)GlcNAc(b1-3)Gal(b1-4)GlcNAc(b1-2)Man(a1-3)[Gal(b1-4)GlcNAc(b1-3)Gal(b1-4)GlcNAc(b1-3)Gal(b1-4)GlcNAc(b1-2)Man(a1-6)]Man(b1-4)GlcNAc(b1-4)[Fuc(a1-6)]GlcNAc
Summary of the method: as §1

[15] = molecular target: Gal(b1-4)GlcNAc(b1-6)[Gal(b1-4)GlcNAc(b1-3)]GalNAc
Summary of the method: as §1

[16] = molecular target: Gal3S(b1-4)[Fuc(a1-3)]GlcNAc6S
Summary of the method: as §1

Gal3S4S(b1-4)GlcNAc = molecular target: Gal3S4S(b1-4)GlcNAc
Summary of the method: as §1

GalNAc3S(b1-4)GlcNAc = molecular target: GalNAc3S(b1-4)GlcNAc
Summary of the method: as §1

GalNAc6S(b1-4)GlcNAc = molecular target: GalNAc6S(b1-4)GlcNAc
Summary of the method: as §1

[17] = molecular target: GlcNAc(b1-2)Man(a1-3)[GlcNAc(b1-2)Man(a1-6)]Man(b1-4)GlcNAc(b1-4)GlcNAc
Summary of the method: as §1

GlcNAc(b1-6)GalNAc = molecular target: GlcNAc(b1-6)GalNAc
Summary of the method: as §1

Kdn(a2-3)Gal(b1-3)GalNAc = molecular target: Kdn(a2-3)Gal(b1-3)GalNAc
Summary of the method: as §1

[18] = molecular target: Man(a1-2)Man(a1-3)[Man(a1-2)Man(a1-6)]Man
Summary of the method: as §1

[19] = molecular target: Man(a1-3)[Man(a1-6)]Man(a1-6)[Man(a1-3)]Man(b1-4)GlcNAc(b1-4)GlcNAc
Summary of the method: as §1

[20] = molecular target: Neu5Ac(a2-3)Gal(b1-3)GlcNAc(b1-3)Gal(b1-3)GlcNAc
Summary of the method: as §1

[21] = molecular target: Neu5Ac(a2-3)Gal(b1-3)GlcNAc(b1-4)Gal(b1-4)Glc
Summary of the method: as §1

[22] = molecular target: Neu5Ac(a2-3)Gal(b1-4)GlcNAc(b1-2)Man(a1-3)[GlcNAc(b1-4)][Neu5Ac(a2-3)Gal(b1-4)GlcNAc(b1-2)Man(a1-6)]Man(b1-4)GlcNAc(b1-4)GlcNAc
Summary of the method: as §1

[23] = molecular target: Neu5Ac(a2-3)Gal(b1-4)GlcNAc(b1-2)Man(a1-3)[Neu5Ac(a2-3)Gal(b1-4)GlcNAc(b1-2)Man(a1-6)]Man(b1-4)GlcNAc(b1-4)[Fuc(a1-6)]GlcNAc
Summary of the method: as §1

[24] = molecular target: Neu5Ac(a2-3)Gal(b1-4)GlcNAc(b1-2)[Neu5Ac(a2-3)Gal(b1-4)GlcNAc(b1-6)]Man(a1-6)[Neu5Ac(a2-3)Gal(b1-4)GlcNAc(b1-2)Man(a1-3)]Man(b1-4)GlcNAc(b1-4)GlcNAc
Summary of the method: as §1

[25] = molecular target: Neu5Ac(a2-3)Gal(b1-4)[Fuc(a1-3)]GlcNAc(b1-3)Gal(b1-4)GlcNAc
Summary of the method: as §1

[26] = molecular target: Neu5Ac(a2-3)Gal6S(b1-4)GlcNAc
Summary of the method: as §1

Neu5Ac(a2-3)GalNAc = molecular target: Neu5Ac(a2-3)GalNAc
Summary of the method: as §1

Neu5Ac(a2-6)Gal(b1-4)Glc = molecular target: Neu5Ac(a2-6)Gal(b1-4)Glc
Summary of the method: as §1

[27] = molecular target: Neu5Ac(a2-6)Gal(b1-4)GlcNAc(b1-2)Man(a1-6)Man(b1-4)GlcNAc(b1-4)GlcNAc
Summary of the method: as §1

[28] = molecular target: Neu5Ac(a2-6)Gal(b1-4)GlcNAc(b1-2)[Neu5Ac(a2-6)Gal(b1-4)GlcNAc(b1-4)]Man(a1-3)[GlcNAc(b1-4)][Neu5Ac(a2-6)Gal(b1-4)GlcNAc(b1-4)Man(a1-6)]Man(b1-4)GlcNAc(b1-4)GlcNAc
Summary of the method: as §1

[29] = molecular target: Neu5Ac(a2-6)Gal(b1-4)GlcNAc(b1-3)Gal(b1-4)GlcNAc
Summary of the method: as §1

[30] = molecular target: Neu5Ac(a2-6)Gal(b1-4)GlcNAc(b1-3)Gal(b1-4)GlcNAc(b1-3)GalNAc
Summary of the method: as §1

Neu5Ac(a2-6)GalNAc = molecular target: Neu5Ac(a2-6)GalNAc
Summary of the method: as §1

[31] = molecular target: Neu5Ac(a2-8)Neu5Ac(a2-8)Neu5Ac(a2-8)Neu5Ac(a2-3)[GalNAc(b1-4)]Gal(b1-4)Glc
Summary of the method: as §1

[32] = molecular target: Neu5Ac9Ac(a2-3)Gal(b1-4)GlcNAc
Summary of the method: as §1

[33] = molecular target: Neu5Gc(a2-8)Neu5Gc(a2-6)Gal(b1-4)GlcNAc
Summary of the method: as §1

B1: Cohesin-marm-DC-ASGPR-CRD (protein)
chain: LDITSHHHHHHDDLDAVRIKVDTVNAKPGDTVRIPVRFSGIPSKGIANCDFVYSYDPNVLEIIEIEPGDIIVDPNPDKSFDTAVYPDRKIIVFLFAEDSGTGAYAITKDGVFATIVAKVKEGAPNGLSVIKFVEVGGFANNDLVEQKTQFFDGGVNVGDTTEPATPTTPVTTPTTTDDLDAASCPINWVEHQGSCYWFSRSGKTWPEAERYCQLENTHLVVINSREEQNFVQAHLGSAYTWMGLSDPEGVWKWVDGTDYSSGFQNWKPGQPDDWQGHGLGGGEDCAHFHPDGRWNDDVCQRSYHWVCEAGLTQASQDSH
glycan array binding signal (z-score) (Fuc(a1-2)Gal(b1-3)GalNAc): -0.443
glycan array binding signal (z-score) [1]: -0.444
glycan array binding signal (z-score) [2]: -0.449
glycan array binding signal (z-score) [3]: 3.71
glycan array binding signal (z-score) [4]: 2.96
glycan array binding signal (z-score) [5]: 2.04
glycan array binding signal (z-score) [6]: 2.91
glycan array binding signal (z-score) [7]: 2.99
glycan array binding signal (z-score) [8]: 2.6
glycan array binding signal (z-score) [9]: 3.78
glycan array binding signal (z-score) [10]: 2.92
glycan array binding signal (z-score) (Gal(a1-3)Gal(b1-4)Glc): -0.398
glycan array binding signal (z-score) (Gal(a1-4)GlcNAc): -0.402
glycan array binding signal (z-score) [11]: -0.041
glycan array binding signal (z-score) (Gal(b1-4)Glc6S): -0.377
glycan array binding signal (z-score) (Gal(b1-4)GlcNAc(b1-2)Man): 3.13
glycan array binding signal (z-score) [12]: -0.44
glycan array binding signal (z-score) [13]: -0.305
glycan array binding signal (z-score) [14]: -0.304
glycan array binding signal (z-score) [15]: -0.405
glycan array binding signal (z-score) [16]: -0.069
glycan array binding signal (z-score) (Gal3S4S(b1-4)GlcNAc): -0.425
glycan array binding signal (z-score) (GalNAc3S(b1-4)GlcNAc): -0.449
glycan array binding signal (z-score) (GalNAc6S(b1-4)GlcNAc): 3
glycan array binding signal (z-score) [17]: -0.449
glycan array binding signal (z-score) (GlcNAc(b1-6)GalNAc): 2.94
glycan array binding signal (z-score) (Kdn(a2-3)Gal(b1-3)GalNAc): -0.362
glycan array binding signal (z-score) [18]: -0.447
glycan array binding signal (z-score) [19]: -0.452
glycan array binding signal (z-score) [20]: -0.433
glycan array binding signal (z-score) [21]: -0.449
glycan array binding signal (z-score) [22]: -0.448
glycan array binding signal (z-score) [23]: -0.449
glycan array binding signal (z-score) [24]: -0.331
glycan array binding signal (z-score) [25]: -0.388
glycan array binding signal (z-score) [26]: -0.447
glycan array binding signal (z-score) (Neu5Ac(a2-3)GalNAc): -0.435
glycan array binding signal (z-score) (Neu5Ac(a2-6)Gal(b1-4)Glc): -0.421
glycan array binding signal (z-score) [27]: -0.446
glycan array binding signal (z-score) [28]: -0.368
glycan array binding signal (z-score) [29]: -0.46
glycan array binding signal (z-score) [30]: -0.378
glycan array binding signal (z-score) (Neu5Ac(a2-6)GalNAc): 3.16
glycan array binding signal (z-score) [31]: 3.12
glycan array binding signal (z-score) [32]: -0.447
glycan array binding signal (z-score) [33]: -0.447
